HCMV antiviral: human cytomegalovirus inhibition; HFF cells, HCMV-luciferase reporter, 72 h; stronger effect = lower value; 410,000 compounds, 4.5% hits; AID 1259415; activity change, negative = inhibition, % at 57.5 µM; in the data active = activity change below about -60%; inconclusive = no clear call, values can overlap the other calls; inactive = above about -39%
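Two-dose cell screen: HFF monolayers treated with compounds and infected with luciferase-expressing HCMV at 1 PFU/cell, 72 h at 37C, then lysed for luciferase measurement.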
HCV inhibitor: inhibitors of hepatitis C virus infection. Huh7.5.1 HCVcc-Cre infection, luciferase reporter, 44 h. Potency, µM (highest dose often 41.8 µM), for the others: top-dose activity change, negative = inhibition, most hits filed as inhibitors. 340,000 compounds, 3.4% hits. AID 651820; active = well fitted inhibition curve with a large enough effect; inconclusive = small, poorly fitted or top-dose-only effect, or another doubt; inactive = no such curve, though single readings can be large or run the other way; note: potency is the fitted concentration of half-maximal effect
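HCVcc-Cre virus at an moi near 0.5 was added right after compound to cells cultured 4 h from seeding (1,000 cells/well). Luciferase activity was determined 44 h later, 15 min after substrate addition at RT.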
FMDV antiviral: antivirals against foot and mouth disease virus; FMDV antiviral cell-based qHTS; Potency, µM (highest dose often 57.9 µM), for inactives: top-dose activity change, negative = inhibition, actives largely listed as inhibitors; 410,000 compounds, 1.2% hits; calls by dose curve; tested in HEK293T cells; note: read-out not given here; potency is the fitted concentration of half-maximal effect; nearly all actives have a fitted effect of over 45% in size
Vaccinia Venus: inhibitors of vaccinia virus (Venus reporter); 330,000 compounds, 0.46% hits; Potency, µM (titrated, usually from 36.5 µM), for the others: at the top dose activity change, negative = inhibition, most hits filed as inhibitors; Vaccinia virus Venus reporter expression, fluorescence; calls by dose curve; tested in A549 cells; note: potency is the fitted concentration of half-maximal effect; nearly all actives have a fitted effect of over 30% in size
VACV mCherry inh: vaccinia inhibition (mCherry reporter); Vaccinia virus mCherry reporter infection, fluorescence; Potency, µM (doses to about 36.5 µM), without a hit: at the highest dose activity change, negative = inhibition, most hits filed as inhibitors; 310,000 compounds, 0.63% hits; AID 720579; calls by dose curve; tested in A549 cells; note: potency is the fitted concentration of half-maximal effect; nearly all actives have a fitted effect of over 35% in size
Starred values were filed as active, the others as inactive; [ ] = another dose, or the depositor's remark. Compounds with a hit are over-represented: about 7.3% of the library has one in this group of screens. % is set by controls: 0 for no effect and ±100 for the full control effect.

How did Cc1cc(C(=O)NC2CCCc3c2cnn3-c2ccc(C)c(C)c2)n(C)n1 (configuration not stated) do in these assays?
HCMV antiviral: -99*; HCV inhibitor: 8.9µM*; FMDV antiviral: inconclusive

How did C[C@H]1Cn2cnc(C(=O)Nc3ccc(CNC(=O)OC(C)(C)C)cc3)c2C(=O)N1 do in these assays?
HCMV antiviral: -18; FMDV antiviral: -14%; Vaccinia Venus: -24%; VACV mCherry inh: inconclusive

Results for CC(C)C(=O)NC(c1ccco1)c1ccc2cccnc2c1O (configuration not stated) ?
HCMV antiviral: -102*; HCV inhibitor: 4µM*; FMDV antiviral: -18%; Vaccinia Venus: inconclusive

How did CCOc1ccccc1NC(=O)c1ccc(NC(=O)c2ccco2)cc1 do in these assays?
HCMV antiviral: inconclusive; HCV inhibitor: 10µM*; FMDV antiviral: inconclusive; Vaccinia Venus: -22%

How did CN(c1cccc(NC(=O)c2ccc(N(C)S(=O)(=O)c3ccccc3)cc2)c1)S(C)(=O)=O do in these assays?
HCMV antiviral: -72*; HCV inhibitor: 8.9µM*; FMDV antiviral: 14µM*

Results for O=S(=O)(c1cccs1)N1CCCc2nc(-c3ccc(F)cc3)ccc21 ?
HCMV antiviral: 38

How did Cc1cc(CNC(=O)COc2ccccc2F)c2ccccc2n1 do in these assays?
HCMV antiviral: inconclusive; HCV inhibitor: 25µM*; FMDV antiviral: -10%

How did CCc1ccc(NC(=O)COn2nnc3ccc(S(=O)(=O)N(C)C)cc32)cc1 do in these assays?
HCMV antiviral: -35; HCV inhibitor: inconclusive; FMDV antiviral: -27%

How did COc1ccc(OC)c(/C=N/NC(=O)c2cc3c(OC)cc(OC)cc3[nH]2)c1 do in these assays?
HCMV antiviral: 35; HCV inhibitor: 25µM*; FMDV antiviral: inconclusive; Vaccinia Venus: inconclusive; VACV mCherry inh: inconclusive

Results for CC(C)c1ccc(Nc2nc(Nc3ccc(Cl)cc3)nc(N3CCOCC3)n2)cc1 ?
Vaccinia Venus: -18%; VACV mCherry inh: -14%

Results for CC(=O)c1ccc(Cc2ccc(C(C)=O)cc2)cc1 ?
HCMV antiviral: -88*; HCV inhibitor: 0%; FMDV antiviral: -9%; Vaccinia Venus: 3%; VACV mCherry inh: -3%

How did Cc1cc(C(=O)N/N=C/c2cccc([N+](=O)[O-])c2O)n[nH]1 do in these assays?
HCMV antiviral: 13; HCV inhibitor: 11%; FMDV antiviral: 24%

What do the screens show for `CCCCCCNC(=O)CNC(=S)N(Cc1cccs1)C1CCCCC1`?
HCMV antiviral: -14; HCV inhibitor: 10µM*; FMDV antiviral: 4%

Results for CCc1cc(=S)n2c([nH]c3ccccc32)c1C#N ?
HCV inhibitor: -13%; FMDV antiviral: inconclusive; Vaccinia Venus: -25%; VACV mCherry inh: -24%

What do the screens show for `O=C1c2[nH]nc(-c3ccccc3O)c2C(c2cccc(O)c2)N1Cc1ccco1` (configuration not stated)?
HCMV antiviral: 21; HCV inhibitor: inconclusive; FMDV antiviral: -13%; Vaccinia Venus: -23%

How did Cc1ccc(C(=O)N2CCN(Cc3ccc4c(c3)OCO4)CC2)o1 do in these assays?
HCMV antiviral: 0; HCV inhibitor: 2%; FMDV antiviral: -1%; Vaccinia Venus: -6%; VACV mCherry inh: -10%

How did O=C(COc1ccc(Cl)cc1)NCCc1csc(-c2ccc(C(F)(F)F)cc2)n1 do in these assays?
HCMV antiviral: -39; FMDV antiviral: inconclusive; Vaccinia Venus: -24%; VACV mCherry inh: -14%

How did O=C(O)C1CCCN1C(=O)c1cccc(Cl)c1 (configuration not stated) do in these assays?
HCMV antiviral: 22

Results for COc1ccc(C(=O)N2CCN(C(=O)c3ccc(-c4ccccc4)cc3)CC2)cc1OC ?
HCMV antiviral: -22; HCV inhibitor: inconclusive; FMDV antiviral: -24%; Vaccinia Venus: -32%; VACV mCherry inh: -12%

Results for CCn1c(-c2cccc(OC)c2)nc2cc(NC(C)=O)cc(C(=O)N(C)CC3COCCO3)c21 (configuration not stated) ?
FMDV antiviral: 2%; Vaccinia Venus: 0%; VACV mCherry inh: -3%

Results for Cc1ccc(-c2cc(C(=O)NCCCN3CCOCC3)no2)cc1 ?
HCMV antiviral: -67*; HCV inhibitor: -19%; FMDV antiviral: inconclusive; Vaccinia Venus: -11%; VACV mCherry inh: inconclusive

How did Cc1ccc(COC(=O)c2cc([N+](=O)[O-])ccc2N2CCOCC2)cc1 do in these assays?
HCMV antiviral: -63*

Results for O=C(COC(=O)CNC(=O)c1ccccc1)Nc1ccc(Cl)cn1 ?
HCMV antiviral: -61*; HCV inhibitor: -13%; FMDV antiviral: -3%; Vaccinia Venus: 9%; VACV mCherry inh: -5%

What do the screens show for `COc1cccc(-c2nc3c(c(SCC(=O)Nc4cccc(C)c4C)n2)Cc2c(CO)cnc(C)c2O3)c1`?
HCMV antiviral: -35; FMDV antiviral: 1%; Vaccinia Venus: -11%; VACV mCherry inh: -17%

Results for COc1ccc(Cl)cc1NC(=O)CN1CCC(n2nnc3cc(C)ccc32)CC1 ?
HCMV antiviral: inconclusive; HCV inhibitor: 5µM*; FMDV antiviral: inconclusive; Vaccinia Venus: -18%; VACV mCherry inh: -15%

Results for Cc1cc(SCc2ccc(C(F)(F)F)cc2)nc(=O)[nH]1 ?
HCMV antiviral: active; HCV inhibitor: 6%; FMDV antiviral: 9%

What do the screens show for `COc1ccc(CN(C(=O)c2ccco2)c2ccccc2)cc1`?
HCMV antiviral: 45; HCV inhibitor: 0%; FMDV antiviral: -30%; Vaccinia Venus: -9%

Results for Cc1ccc(-n2c(SCC(=O)O)nc3sc4c(c3c2=O)CCCC4)cc1 ?
HCMV antiviral: 42; HCV inhibitor: -6%; FMDV antiviral: -8%; Vaccinia Venus: -14%; VACV mCherry inh: -12%

What do the screens show for `Cc1c(CCC(=O)NCc2ccc(F)cc2)c(=O)oc2cc(O)ccc12`?
HCMV antiviral: -10; FMDV antiviral: -15%; Vaccinia Venus: -13%; VACV mCherry inh: -14%

How did O=C1NC(=O)N(Cc2ccc(F)cc2)C(=O)/C1=C/c1cccs1 do in these assays?
HCMV antiviral: 12; HCV inhibitor: 2%; FMDV antiviral: 32µM*; Vaccinia Venus: -2%; VACV mCherry inh: inactive

Assay outcomes: PubChem, National Center for Advancing Translational Sciences (NCATS)
